Pf growth 96h: Primary qHTS for delayed death inhibitors of the malarial parasite plastid, 96 hour incubation; P. falciparum luciferase reporter growth, 96 h; Potency, µM (series often up to 28.7 µM), for inactives: at the top dose activity change, negative = inhibition, actives largely listed as inhibitors; 320,000 tested, 6.9% active; AID 504834, 2011
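Plates of compound plus infected erythrocytes (2% hematocrit, 0.05% parasitemia final) incubate 96 hours, 37 C, 5% CO2. Detection reagent added; reduced luminescence from the parasites' luciferase reporter flags inhibition.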
AMA1 RON2 block: qHTS for Inhibitors of AMA1-RON; Towards Development of Antimalarial Drug Lead: Primary Screen. Plasmodium falciparum AMA1 (3D7) - RON2 peptide interaction. AlphaScreen AMA1-biotinylated RON2 peptide binding. Potency, µM (top dose mostly 58.2 µM), inactives show at the highest dose activity change, negative = inhibition, usual class: inhibitors. 360,000 tested, 0.2% active;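 further: 0% = vehicle wells and -100% = peptide control; nearly all actives have a fitted effect of over 45% in size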
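AMA1 (3D7) with his tag at 25 nM final met compounds first, then biotinylated RON2 peptide at 25 nM; detection used donor plus acceptor beads, 10 µg/mL apiece, read by AlphaScreen after 30 min at room temperature.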
Pf growth 48h: Primary qHTS for delayed death inhibitors of the malarial parasite plastid, 48 hour incubation | P. falciparum luciferase growth in erythrocytes, 48 h | Potency, µM (doses to about 28.7 µM), for the others: at the top dose activity change, negative = inhibition, most hits filed as inhibitors | 310,000 tested, 5.9% active | AID 504832, 2011
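Read-out is firefly luciferase luminescence from an integrated reporter in P. falciparum, so falling signal marks reduced parasite growth. Infected erythrocytes were at 2% hematocrit and 0.1% parasitemia (final) in Albumax-supplemented RPMI 1640.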
HCV inh: qHTS Assay for Inhibitors of Hepatitis C Virus (HCV). Huh7.5.1 HCVcc-Cre infection, luciferase reporter, 44 h. Potency, µM (titrated, usually from 41.8 µM), for inactives: top-dose activity change, negative = inhibition, actives largely listed as inhibitors. 340,000 tested, 3.4% active. AID 651820, 2012
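Compounds are dispensed onto cells plated 4 h earlier at 1,000 per well, with HCVcc-Cre virus (about 0.5 moi) added next. Following 44 h of culture, luminescent signal is measured for 15 sec after 15 min with substrate at room temperature.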
* marks the source's active call; other numbers are inactive results; ? = inconclusive; / = not tested or not shown; [ ] = remark or other dose. Compounds with a hit are over-represented: about 11% of the library has one in this group of screens. The call rests on the fitted dose curve; in most records, active means well fitted curve in the direction sought with a large enough effect; inconclusive means small, poorly fitted or top-dose-only effect, or another doubt; inactive means no such curve, though single readings can be large; an effect the other way counts as inactive or inconclusive. Unless noted, on the % scale 0 is the no-effect control and ±100 the full control effect; potency means the concentration at half of the fitted maximal effect.

SMILES	Pf growth 96h	AMA1 RON2 block	Pf growth 48h	HCV inh
COC(=O)c1c(NC(=O)c2ccco2)sc(C)c1C	/	-11.4%	5.7%	?
CCSc1nnc(NC(=O)CSc2nnc(CNC(=O)c3ccc(OC)c(OC)c3)o2)s1	-25.7%	50.4%	8.6%	-2.4%
Cc1cccc(-n2nc3c(c2NC(=O)c2ccc(S(=O)(=O)N4CCOCC4)cc2)CSC3)c1C	2.0%	-6.0%	11.7µM*	6.4%
CCN(C(=O)c1cc2c(C)nc3ccccc3c2o1)c1cc(Cl)ccc1OC	0.0%	-2.9%	?	10µM*
CCCCC1CCC(C(=O)N(C)CC(=O)Nc2cccc(OC)c2)CC1 (stereo not given)	?	-8.3%	?	-19.7%
CC(=O)Nc1nnc(S(=O)(=O)N2CCN(c3ccc(Cl)cc3[N+](=O)[O-])CC2)s1	-2.6%	-10.6%	10.5%	17.2%
CN(C)c1ccc(NC(=O)CC2NCCNC2=O)cc1 (stereo not given)	0.208µM*	4.3%	12.2%	21.6%
CCCCNC(=O)N(O)C1N(CCCC)C(=O)N(CC(=O)OC)C1(C)C (stereo not given)	5.22µM*	2.1%	-8.9%	0.3%
Cc1ccc([C@H]2C[C@H](n3cc(C4CC4)nn3)[C@@H](O)CN2C(=O)C2CCCCC2)cc1	/	-2.3%	/	/
COc1cc(OC)cc(C(=O)Nn2cc(C(=O)Nc3c(F)cccc3F)c3ccccc3c2=O)c1	66.3%	-13.6%	-25.1%	?
COc1cccc(-c2nnc(SCC(=O)NCc3ccc4c(c3)OCO4)n2Cc2ccco2)c1	6.57µM*	11.1%	/	-5.8%
CNS(=O)(=O)c1cccc(C(=O)OCC(=O)c2c(N)n(Cc3ccccc3)c(=O)n(C)c2=O)c1	/	-1.8%[11.6 µM]	/	?
N#Cc1c(-c2ccccc2)ccn(Cc2ccccc2Cl)c1=O	14.7µM*	-7.1%	?	-6.5%
CC(=O)N1CCN(S(=O)(=O)c2cccc(C(=O)NCCC3=CCCCC3)c2)CC1	8.28µM*	23.4%	12.1%	14.6%
CCCC(NCC(O)COc1ccc(-c2ccccc2)cc1)c1ccccc1 (stereo not given)	?	-12.3%	?	11.2µM*
CCOc1ccc(OCCC(=O)N(CCOC)c2c(N)n(Cc3ccccc3)c(=O)[nH]c2=O)cc1	/	-7.4%	/	5.0%
CC(C)(Oc1ccc(Cl)cc1)C(=O)Nc1ccncc1	?	1.2%	?	11.2µM*
CCc1ccc(N2CC(C(=O)OCc3nc4ccsc4c(=O)[nH]3)CC2=O)cc1 (stereo not given)	37.5%	0.0%	5.8%	1.5%
CSCCCNC(=O)c1ccc(OC2CCN(CCc3ccccc3)CC2)cc1	13.1µM*	-4.2%	?	3.4%
O=C(NCCc1ccc(Cl)cc1)c1cnccn1	9.1%	-14.1%	66.0%	8.8%
N#Cc1ccc(Oc2nc(Nc3ccc(F)cc3)nc(N3CCCC3)n2)cc1	4.15µM*	-4.6%	/	-4.5%
COc1ccc(F)c(CN2CCC(n3nccc3NC(=O)C3CCOC3)CC2)c1 (stereo not given)	?	-11.2%	31.1%	0.9%
O=P(O)(O)CCP(=O)(c1ccccc1)c1ccccc1	1.65µM*	1.8%	-12.0%	17.9%
CCOC(=O)[C@H]1[C@H]2COc3ccc(Br)cc3[C@@H]2N2C(=O)CN(Cc3ccc(Cl)cc3)C(=O)[C@@]12C	/	-2.3%	/	-1.0%
CCC(Sc1nc2ncccc2[nH]1)C(=O)N1CCOCC1 (stereo not given)	-22.6%	-4.6%	9.0%	8.8%
SMILES	Pf growth 96h	AMA1 RON2 block	Pf growth 48h	HCV inh
CCOC(=O)CNC(=O)N1CCC(CCOc2ccccc2)(C(=O)OCC)CC1	8.28µM*	0.0%	5.8%	-2.9%
Cc1cc(Cl)ccc1NC(=S)NCCC(c1ccccc1)c1ccccc1	?	91.6%	?	?
Cc1ccccc1CN(c1ccc(C(=O)NCc2ccccn2)cc1)S(C)(=O)=O	20.1%	0.0%	1.1%	15.2%
COc1cccc(C#Cc2c(C=O)n(C)c3ccccc23)c1	?	202.9%	13.1µM*	?
C#CCOCCOCCOCCNc1nc(N2CCN(C(=O)Cn3cc(CCCN=C(N)N)nn3)CC2)nc(N2CCN(C(=O)[C@H](C(C)C)n3cc(CCO)nn3)CC2)n1	?	-3.7%	-8.4%	30.1%
CC1(C(=O)Nc2ccc3c(c2)OCO3)CCN1C(=O)C1CCCCC1 (stereo not given)	/	-3.9%	/	/
CN(C)C(=O)CN1C(=O)NC2(CCc3ccccc32)C1=O (stereo not given)	34.8%	-6.8%	3.2%	2.6%
Cn1c(O)c(C2=NNC(c3ccc(Cl)cc3)C2)c(=O)n(C)c1=O (stereo not given)	?	84.3%	13.1µM*	5.6%
CC1(C)CC2CC(C)(CN2C(=O)COC(=O)c2ccccc2C(F)(F)F)C1 (stereo not given)	?	12.0%	?	?
CCOC(=O)CSc1nc2ccccc2c(=O)n1CC1CCCO1 (stereo not given)	?	0.9%	21.8%	8.91µM*
Oc1ccc(CN2CCc3ccccc3C2)c2cccnc12	3.7µM*	-92.6%	?	3.98µM*
COc1ccc(C[C@H]2CN3C(=NC[C@@H]3Cc3ccccc3)N2C[C@H](C)NC(=O)CCC2CCCCC2)cc1	2.62µM*	/	1.65µM*	/
COC(=O)c1cnn(-c2nc3c(C)cccc3s2)c1C	/	1.6%	-3.6%	7.1%
Cc1cccc(C)c1OCc1nnc(SCC(=O)Nc2nccs2)o1	0.6%	57.5%	/	-12.0%
Cc1ccc(NC(=O)COC(=O)c2ccc(C)c(S(=O)(=O)N3CCOCC3)c2)cc1	0.4%	11.9%	24.7%	10.2%
C[C@]12c3[nH]c4ccc(Cl)cc4c3CCN1C(=O)[C@@H](CC(=O)NCc1cccc(C(F)(F)F)c1)C[C@@H]2C(=O)N1CCCCC1	/	-1.2%	/	25.1µM*
CCOC(=O)c1c(NC(=O)CSc2nnc(CNc3ccc(F)cc3)o2)sc(C(C)=O)c1C	1.65µM*	101.5%	-16.3%	?
Cc1nc2cc(-c3ccc(Cl)cc3)nn2c(NCCN(C)C)c1C	10.4µM*	?	?	17.8µM*
c1ccc2c3c([nH]c2c1)C(C1CCCCC1)N(Cc1ncc[nH]1)CC3 (stereo not given)	?	?	2.08µM*	2.4%
Cc1ccc(C(=O)C[n+]2cc(Br)cc(Br)c2)cc1	?	-2.5%	-29.5%	-10.1%
Cc1nn(CCCC(=O)NCCCN2CCN(C)CC2)c(=O)c2c1sc1ccccc12	0.0%	12.0%	-2.6%	-9.4%
O=C(CCCN1Cc2ccccc2C1)c1ccc(F)cc1	5.22µM*	9.8%	19.9%	1.9%
O=C(Nc1ccc(Br)cc1)c1nn(C23CC4CC(CC(C4)C2)C3)cc1Br	0.185µM*	9.2%	?	2.6%
CC(C)NC(=O)C1CCN(C(=O)c2cc3sccc3n2Cc2ccc(F)cc2)CC1	/	9.1%	/	?
CS(=O)(=O)N(CC(=O)N1CCCC1)C1CCCCC1	/	-7.9%	/	/
Cc1ccc2nc(N=C(N)N)nc(C)c2c1	20.2%	17.6%	?	7.08µM*
Cc1ccc2[nH]c(C)c(/C=C/c3cc[n+](C)cc3)c2c1	32.3%	-10.0%	?	?
Cc1ccc(Nc2nc(NCCO)nc3c2cnn3C)cc1Cl	?	-9.6%	-22.9%	12.6µM*
O=C(Nc1ccc2c(c1)OCO2)c1cc(C2CCCCN2C(=O)c2ccccc2)on1 (stereo not given)	/	-0.6%	/	/

Bioassay records as filed in PubChem.
